Where “and” joins values, the source holds several entries; their conditions need not be identical. Equal entries are not always repeated. The whole screen tested about 190,000 compounds, of which about 6,900 (3.6%) were called active. The sample holds actives, similar compounds and a random draw of the others, so the mix is not that of the screen. No stated cut-off is given here; in the data, active means inhibition above about 50%; inactive means the rest. Some compounds were tested as several samples or in several runs, with calls that do not always agree.

Sequence of Huntingtin (Homo sapiens) (P42858 whole entry, looked up, stated change not applied): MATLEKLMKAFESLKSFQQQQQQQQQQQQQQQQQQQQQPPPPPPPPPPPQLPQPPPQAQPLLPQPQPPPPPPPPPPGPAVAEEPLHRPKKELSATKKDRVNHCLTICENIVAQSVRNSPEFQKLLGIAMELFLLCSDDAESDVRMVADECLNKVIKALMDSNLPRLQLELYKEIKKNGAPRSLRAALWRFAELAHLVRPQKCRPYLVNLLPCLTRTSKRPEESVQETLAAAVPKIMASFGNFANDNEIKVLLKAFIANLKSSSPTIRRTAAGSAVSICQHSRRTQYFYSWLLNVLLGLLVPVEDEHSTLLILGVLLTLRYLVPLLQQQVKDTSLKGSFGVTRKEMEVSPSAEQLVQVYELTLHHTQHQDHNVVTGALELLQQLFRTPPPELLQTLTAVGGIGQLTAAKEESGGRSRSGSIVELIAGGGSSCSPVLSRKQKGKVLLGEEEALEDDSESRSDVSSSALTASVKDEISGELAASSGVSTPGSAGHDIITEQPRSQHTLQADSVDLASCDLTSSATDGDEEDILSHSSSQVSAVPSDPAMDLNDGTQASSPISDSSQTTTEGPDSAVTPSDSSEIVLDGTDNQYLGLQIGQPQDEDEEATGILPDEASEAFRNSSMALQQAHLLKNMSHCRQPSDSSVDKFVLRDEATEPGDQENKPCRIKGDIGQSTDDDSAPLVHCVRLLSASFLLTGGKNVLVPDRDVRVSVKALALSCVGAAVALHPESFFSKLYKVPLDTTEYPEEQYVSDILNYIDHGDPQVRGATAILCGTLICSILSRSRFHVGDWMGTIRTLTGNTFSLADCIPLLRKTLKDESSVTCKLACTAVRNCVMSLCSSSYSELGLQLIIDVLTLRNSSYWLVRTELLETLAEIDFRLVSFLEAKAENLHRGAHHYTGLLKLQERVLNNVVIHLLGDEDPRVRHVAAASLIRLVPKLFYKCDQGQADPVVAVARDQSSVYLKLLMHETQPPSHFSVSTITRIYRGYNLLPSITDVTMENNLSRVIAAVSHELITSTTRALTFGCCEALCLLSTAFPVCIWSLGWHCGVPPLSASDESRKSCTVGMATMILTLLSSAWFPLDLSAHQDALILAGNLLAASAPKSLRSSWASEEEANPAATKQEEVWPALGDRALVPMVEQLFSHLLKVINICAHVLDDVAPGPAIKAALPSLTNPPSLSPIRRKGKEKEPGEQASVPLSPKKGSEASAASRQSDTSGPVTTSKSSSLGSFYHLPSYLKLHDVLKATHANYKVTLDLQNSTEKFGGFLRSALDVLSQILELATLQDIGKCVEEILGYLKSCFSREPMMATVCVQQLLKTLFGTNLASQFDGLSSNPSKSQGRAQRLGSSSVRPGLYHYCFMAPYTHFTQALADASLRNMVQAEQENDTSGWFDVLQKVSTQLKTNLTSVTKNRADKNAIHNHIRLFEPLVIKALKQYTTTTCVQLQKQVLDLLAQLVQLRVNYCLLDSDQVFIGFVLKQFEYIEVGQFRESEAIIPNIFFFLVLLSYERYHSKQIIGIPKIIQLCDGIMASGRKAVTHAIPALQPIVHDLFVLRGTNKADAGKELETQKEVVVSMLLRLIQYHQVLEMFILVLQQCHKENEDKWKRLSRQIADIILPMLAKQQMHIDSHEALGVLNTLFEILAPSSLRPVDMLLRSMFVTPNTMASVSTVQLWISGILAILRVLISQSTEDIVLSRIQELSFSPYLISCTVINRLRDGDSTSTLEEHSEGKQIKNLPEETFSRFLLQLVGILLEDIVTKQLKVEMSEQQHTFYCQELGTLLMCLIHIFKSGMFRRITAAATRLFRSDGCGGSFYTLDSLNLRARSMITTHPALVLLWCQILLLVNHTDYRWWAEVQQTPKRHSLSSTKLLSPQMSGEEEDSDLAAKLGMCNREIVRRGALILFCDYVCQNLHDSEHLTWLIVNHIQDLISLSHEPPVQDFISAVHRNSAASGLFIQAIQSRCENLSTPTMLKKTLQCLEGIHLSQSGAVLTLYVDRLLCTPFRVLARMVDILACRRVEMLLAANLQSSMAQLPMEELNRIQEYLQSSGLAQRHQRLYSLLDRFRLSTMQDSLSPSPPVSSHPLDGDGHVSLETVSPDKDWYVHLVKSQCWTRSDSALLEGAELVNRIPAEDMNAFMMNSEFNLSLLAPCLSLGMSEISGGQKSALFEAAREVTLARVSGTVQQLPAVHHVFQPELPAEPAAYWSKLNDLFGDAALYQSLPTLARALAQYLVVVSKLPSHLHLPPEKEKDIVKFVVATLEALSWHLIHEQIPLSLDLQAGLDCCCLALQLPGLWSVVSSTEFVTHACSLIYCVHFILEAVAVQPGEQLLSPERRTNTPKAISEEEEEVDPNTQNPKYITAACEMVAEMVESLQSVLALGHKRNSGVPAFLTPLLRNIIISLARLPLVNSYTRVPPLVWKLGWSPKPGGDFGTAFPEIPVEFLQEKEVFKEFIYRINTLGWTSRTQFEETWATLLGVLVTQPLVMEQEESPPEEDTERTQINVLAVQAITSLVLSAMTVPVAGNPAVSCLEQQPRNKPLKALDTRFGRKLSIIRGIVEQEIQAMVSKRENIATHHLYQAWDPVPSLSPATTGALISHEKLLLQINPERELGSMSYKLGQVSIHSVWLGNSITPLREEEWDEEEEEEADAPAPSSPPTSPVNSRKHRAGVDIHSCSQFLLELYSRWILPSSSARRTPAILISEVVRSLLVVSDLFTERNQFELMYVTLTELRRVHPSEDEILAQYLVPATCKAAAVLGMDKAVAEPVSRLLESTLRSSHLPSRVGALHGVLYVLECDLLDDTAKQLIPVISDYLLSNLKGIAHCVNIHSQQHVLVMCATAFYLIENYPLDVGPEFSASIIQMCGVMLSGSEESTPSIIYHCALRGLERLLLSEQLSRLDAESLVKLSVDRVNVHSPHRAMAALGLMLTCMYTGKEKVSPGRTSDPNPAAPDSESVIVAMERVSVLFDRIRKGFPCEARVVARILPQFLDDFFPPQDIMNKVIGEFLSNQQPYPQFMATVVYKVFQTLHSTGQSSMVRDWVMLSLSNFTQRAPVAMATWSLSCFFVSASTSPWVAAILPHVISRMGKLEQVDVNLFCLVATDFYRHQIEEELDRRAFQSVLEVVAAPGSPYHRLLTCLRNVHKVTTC

This assay concerns the target Huntingtin (Homo sapiens) (UniProt P42858). The assay can be described thus: mutant huntingtin-calmodulin interaction inhibitors – biochemical, AlphaScreen, primary screen (AID 1671202).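 Further: 0% = both proteins with DMSO and 100% = one protein alone.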 Conditions: AlphaScreen His-mHTT/GST-CaM binding, luminescence; at 15 µM, stronger effect = higher value.
As to `C=CCc1ccc(OCC(=O)NCCC2=CCCCC2)c(OC)c1`, the inhibition was -16% (inactive). The same measure for `O=C1CCCC2=C1C(c1cccc([N+](=O)[O-])c1)C1C(=O)c3ccccc3C1=N2` (stereo unspecified): 10% (inactive); for `COc1ccccc1NC(=O)Nc1nc(CC(=O)N2CCc3ccccc32)cs1`: 14.7% (inactive); for `COc1ccc(CC(=O)N2CCc3c(c(C(=O)NCc4cccc(C)c4)nn3C)C2)cc1`: 40.5% (inactive). In the case of `CCOc1ccc(NC(=O)C2CCC(N3C(=O)c4ccccc4C3=O)CC2)cc1` (stereo unspecified), the inhibition is 2.4% (inactive). The same measure for `Cc1nnc2ccc(S(=O)(=O)N(Cc3ccc(F)cc3)c3ccccc3)cn12`: 54.8% (active). The same measure for `CCOc1ccccc1C(=O)Nc1c2c(nn1-c1cccc(Cl)c1)CSC2`: 0% (inactive); for `CN(CCc1ccccn1)C(=O)C1CCCN(c2cnn(C)c(=O)c2)C1` (stereo unspecified): -0.11% (inactive); for `Cc1cccc(C(=O)N2CCc3c(c(-c4nc(Cc5ccccc5)no4)nn3C)C2)c1`: 7.62% (inactive).

`COc1ccc(-c2nc(-c3cccc(-c4ccnn4C)c3)no2)cc1F`: the inhibition was -14.7% (inactive). The figure for `COc1cc(OC)c(OC)cc1/C=C1/CC/C(=C\c2cc(OC)c(OC)cc2OC)C1=O` is 23% (inactive); for `CCOc1cccc2c1OC1(CCCCC1)N1N=C(c3cccnc3)CC21` (stereo unspecified) it is 27% (inactive); for `COc1cccc(Nc2nc(-c3ccc(Cl)cc3)cs2)c1` it is 82.2% (active). The same measure for `Cc1ccccc1-n1nc2c(c1NC(=O)C1CC1)CSC2`: 60% (active); for `Cc1ccc(C(=O)N2CCN(c3ccccc3)CC2)cc1`: 0.5% (inactive). The figure for `Cc1cccc(N2CCN(C(=O)CCC3CCCN(C(=O)Nc4ccccc4)C3)CC2)c1C` (stereo unspecified) is 47% (inactive); for `COc1ccc(C2=NN3COc4ccc(Br)cc4C3C2)cc1` (stereo unspecified) it is 34% (inactive); for `CCN(CC(O)COC12CC3CC(CC(C3)C1)C2)C1CCCCC1` (stereo unspecified) it is -6.1% (inactive). For the compound `CCn1cc(-c2ccc(F)cc2)cc1C(=O)NC(C)c1cccnc1` (stereo unspecified), the inhibition is 50.5% (active).

Turning to `CCOC(=O)c1sc(NC(=O)CN2C(=O)c3ccccc3C2=O)c(SC#N)c1C`, the inhibition was 0.3% (inactive). The figure for `N=C1S/C(=C\c2ccc(N3CCOCC3)cc2)C(=O)N1c1ccccc1Cl` is 39% (inactive); for `CCOCCCNC(=O)N1CCc2cn(C)c3cccc(c23)C1` it is 4.99% (inactive).

In the case of `COc1ccc(NC(=O)N2CCCC2c2nc(-c3ccc(F)cc3F)no2)cc1F` (stereo unspecified), the inhibition was 5.86% (inactive). The same measure for `COc1ccc(OC)c(NC(=O)c2c(NCc3ccc(C)o3)sc3c2CCC3)c1`: 7.9% (inactive).

Consider `COc1ccc(C(=O)Nc2ccc(-n3nncc3-c3ccccc3)cc2)cc1`, for which the inhibition is 18% (inactive).

As for `O=C(/C=C/c1ccc(Cl)cc1)Nc1cc2ccccc2oc1=O`, the inhibition is 0% (inactive).

Regarding `O=C(NC(n1cnc2c(Cl)ncnc21)C(Cl)(Cl)Cl)c1ccccc1` (stereo unspecified), the inhibition was -3% (inactive). The same measure for `O=C(NCCN1CCOCC1)C1CC(=O)N(CCc2c[nH]c3ccc(F)cc23)C1` (stereo unspecified): -6.88% (inactive).

Regarding `O=C(/C=C/c1ccco1)Nc1c2c(nn1-c1ccc(Cl)cc1)CSC2`, the inhibition is 98% (active).

Consider `O=C(c1ccc2c(c1)OCO2)N1CCOCC1`, for which the inhibition is 1% (inactive). As to `Cc1ccc(SCC(=O)N2CCN(C)CC2)cc1`, the inhibition was 0.5% (inactive).

For `COc1cccc(C2CC(=O)C3=C(C2)Nc2ccccc2NC3c2cccc(F)c2)c1` (stereo unspecified), the inhibition is 25% (inactive). The same measure for `Cc1cc(OCC(=O)N2N=C(C(F)(F)F)CC2(O)C(C)(C)C)ccc1Cl` (stereo unspecified): 100% (active).

With `CNCC(=O)N1N=C(c2cccn2C)CC1c1ccccc1` (stereo unspecified), the inhibition was 8.9% (inactive). The figure for `CC(=O)N(C)C1(C(=O)NC2CCCCC2)CCCCC1` is 4% (inactive). The same measure for `COc1cc(NC(=O)C2CN(C(=O)c3ccncc3)CC23CCCCC3)cc(OC)c1` (stereo unspecified): 87.6% (active); for `COc1ccc(C2=NN(C(C)=O)C(c3cc4cc(C)ccc4nc3Cl)C2)cc1OC` (stereo unspecified): -3% (inactive); for `CCOc1ccc(-n2nc(C(=O)Nc3ccc(F)cc3)c3ccccc3c2=O)cc1`: -5% (inactive). The same measure for `O=C(NC1CC2CC1CN2C(=O)c1ccc(C(F)(F)F)cc1)c1cccnc1` (stereo unspecified): 6.1% (inactive). In the case of `Cc1nn(-c2ccccc2)c(Cl)c1C(=O)N1CCOCC1`, the inhibition is 1% (inactive). On to `CNC(=O)C(=O)Nc1ccc(OC)cc1`, for which the inhibition is 2% (inactive). The same measure for `O=C(CN1C(=O)CCC1=O)N1CCC(Oc2nc3ccc(F)cc3s2)CC1`: -3.4% (inactive).

For the compound `COC(=O)C1CN(CC(C)C)CCS(=O)(=O)N1Cc1ccc(F)cc1` (stereo unspecified), the inhibition was 7.2% (inactive). Take `COc1cc(C=C(C#N)c2nc(-c3ccc4c(c3)OCO4)cs2)cc(OC)c1OC(C)=O`: the inhibition is -4.5% (inactive).

With `O=C(Cc1ccc(F)cc1Cl)N1CCCC1c1cccc(F)c1` (stereo unspecified), the inhibition was -1.36% (inactive).

For the compound `CN(C)C(=O)C1CCN(c2nc3ccc(-c4cccc(F)c4)nc3s2)CC1`, the inhibition is 0.2% (inactive).

For `Cc1cc(-c2[nH]c3c(c2-c2cc(C)sc2C)c(=O)n(C)c(=O)n3C)c(C)s1`, the inhibition is -3% (inactive). The figure for `CN(C)c1ccc(-c2ccc3nc(C(=O)N4CCCC4)cn3c2)cc1` is 97.2% (active); for `CC1CCc2nn(CC(=O)Nc3ccccc3Cl)c(=O)cc2C1` (stereo unspecified) it is 0.27% (inactive).

For `O=C(CSc1oc(-c2ccco2)nc1S(=O)(=O)c1ccccc1)Nc1ccc(F)cc1`, the inhibition is 6% (inactive). The figure for `COc1ccccc1NC(CNS(=O)(=O)c1ccc(Cl)cc1)c1ccccc1` (stereo unspecified) is 64% (active). Regarding `COc1ccc(CCNC(=O)N2CC(c3nc(-c4ccccn4)no3)C2)cc1`, the inhibition was -18.5% (inactive). The same measure for `N#Cc1cccc(CN2CCC(=O)N([C@H](CO)c3ccccc3)CC2)c1`: 0.1% (inactive); for `COc1cc(C(c2cc3c(cc2O)OCO3)N2CCCC2)cc(OC)c1OC` (stereo unspecified): 81.6% (active). The same measure for `Clc1ccc(Cl)c(-c2ccc(CNC3CC3)o2)c1`: -25.6% (inactive); for `O=C1OC(/C=C/c2cccc(Cl)c2Cl)=NC/1=C\c1coc2ccccc2c1=O`: 6% (inactive); for `c1ccc(-c2nnc(N3CCOCC3)c3ccccc23)cc1`: -4.1% (inactive).

Turning to `CC(NC(=O)CN1CCOCC1)C1CC1` (stereo unspecified), the inhibition was -8.9% (inactive). The same measure for `Cn1cccc1C(=O)N1CCc2nc3cc(-c4ccccc4)[nH]n3c(=O)c2C1`: 25.2% (inactive).

For `O=C(/C(=C1\Nc2ccc([N+](=O)[O-])cc2N1)[N+](=O)[O-])N1CCCCC1`, the inhibition is 8% (inactive).

For the compound `Cc1ccc(OCC(O)CN2CCCC2)cc1C` (stereo unspecified), the inhibition was 1.8% (inactive). The same measure for `CN(C)c1ccc(C(=O)N2N=C(c3ccc(Br)cc3)CC2(O)C(F)(F)F)cc1` (stereo unspecified): 13% (inactive); for `O=C1CC(c2ccc(Cl)cc2)CC2=C1C(c1ccsc1)Nc1ccccc1N2` (stereo unspecified): 4% (inactive). The figure for `COCCNC(=O)c1ccc2c(c1)ncn2-c1ccc(C)c(Cl)c1` is 24% (inactive). The figure for `COc1ccc2nc(SCC(=O)NCc3cccs3)[nH]c2c1` is -2% (inactive).

As for `Cc1[nH]c2ccccc2c1C(NS(=O)(=O)c1ccccc1)C(Cl)(Cl)Cl` (stereo unspecified), the inhibition was 30% (inactive).

In the case of `COc1cccc2sc(N(C)CC(=O)Nc3nc(C)cs3)nc12`, the inhibition was -3% (inactive). The figure for `CCCCN1CCN(C(=O)c2cn3cc(C)ccc3n2)CC1` is 0.1% (inactive); for `COc1ccccc1CC(=O)N1CCCn2nc(-c3ccc(C)cc3)cc2C1` it is 37.9% (inactive). The same measure for `C=CCOc1ccc(/C=C2/C(=O)ON=C2C)cc1OCC`: 89% (active); for `COc1ccc(C)cc1NC(=O)N1CCC2(CC1)Nc1cc(F)ccc1-n1cccc12`: 54% (active); for `Cc1cccc(C(=O)N2CCN(c3nc4ccccc4n(CC(C)C)c3=O)CC2)c1`: -13.3% (inactive). The figure for `Clc1ncnc2sc3c(c12)CCCCC3` is -7.58% (inactive). As for `Cc1ccc(Cl)cc1N1CCN(C(=O)Cn2nc(C(F)(F)F)c(Br)c2C)CC1`, the inhibition was -5% (inactive).

`Cn1nc(-c2nc(-c3cccc(F)c3)no2)c2c1CCN(C(=O)Cc1cccs1)C2`: the inhibition is 20.1% (inactive).

With `COc1ccc(C2C(=C(O)c3ccc(Cl)cc3)C(=O)C(=O)N2CCCN(C)C)c(OC)c1` (stereo unspecified), the inhibition is -4.4% (inactive).

As to `Cc1ccc2oc(C3Nc4ccccc4NC4=C3C(=O)CC(c3cccs3)C4)cc(=O)c2c1` (stereo unspecified), the inhibition is 4.8% (inactive) and 92% (active). Take `Cc1c(C)n(Cc2ccccc2)c2ccc(C(=O)N3CCN(C(=O)c4ccccc4)CC3)cc12`: the inhibition was 99% (active). Take `COc1ccc(N2CCN(CC(O)COc3ccc(C(C)=O)cc3)CC2)cc1` (stereo unspecified): the inhibition is 3.7% (inactive). The same measure for `CC(=O)c1cc2c3c(c1)C1C=CCC1C(c1cccc([N+](=O)[O-])c1)N3CC1CC=CC21` (stereo unspecified): 97% (active); for `CC(=O)N1c2ccccc2NC2=C(C(=O)CC(C)(C)C2)C1c1ccc(N(C)C)cc1` (stereo unspecified): 29.3% (inactive). Turning to `COc1ccc(C2C(C#N)=C(N)N(c3ccccc3[N+](=O)[O-])C3=C2C(=O)CCC3)cc1` (stereo unspecified), the inhibition is 21% (inactive). The same measure for `CCOc1ccc(NC(=O)c2ccc(F)c(S(=O)(=O)NC3CCCCCC3)c2)cc1`: 11% (inactive).

As for `COc1cccc(C=C2Oc3c(ccc(O)c3CN(C)Cc3ccccc3)C2=O)c1OC`, the inhibition was 93.1% (active). The same measure for `COc1ccc(NC(=O)c2ccc(OC)c([N+](=O)[O-])c2)cc1Cl`: -0.1% (inactive); for `CC(=O)c1c(C(C)=O)c(C)n(Cc2ccco2)c1C`: 1.2% (inactive).

On to `Cc1ccc2c(c1)C(c1ccc(F)cc1)N(C(=O)c1ccc(C)c(C)c1)CC(=O)N2` (stereo unspecified), for which the inhibition was 69% (active). The same measure for `CCOC(=O)N1CCCN(C(=O)OCC)CC1`: -5.6% (inactive); for `Cc1ccc(C)c(NC(=O)c2cc3n(n2)CCCN(Cc2ccccc2)C3=O)c1`: -4.93% (inactive); for `COc1ccc(C2CC(O)(c3ccccc3)Oc3cc(C)cc(C)c32)cc1` (stereo unspecified): 77.7% (active). The figure for `COc1ccc(C2=NC3(CCN(CC(=O)NCc4ccc(C)cc4)CC3)NC2=O)cc1` is 18.4% (inactive).

The values are drawn from PubChem BioAssay AID1671202 (University of Kansas High Throughput Screening Laboratory, 2021).
